# Screens: PubChem BioAssay, National Center for Advancing Translational Sciences (NCATS)
# Sampled rows, rich in hits. Any-hit rate of the full collection: about 22%.
# Pf growth 48h: inhibits P. falciparum growth in the first generation, 48 h; P. falciparum luciferase growth in erythrocytes, 48 h; Potency, µM (titrated, usually from 28.7 µM), for inactives: at the top dose activity change, negative = inhibition, actives largely listed as inhibitors; 310,000 tested, 5.9% active; AID 504832; also: potency is read from the fitted curve at half-maximal effect; % is scaled to controls: 0 for no effect and ±100 for the full control effect
#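 Luciferase-expressing parasites in RBCs, 2% Hct / 0.1% parasitemia final; RPMI 1640 + 0.5% Albumax; 37 C, 5% CO2, one generation; luminescence read-out, lower signal = inhibition.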
# CHX counter: affects cycloheximide protein synthesis inhibition readout, counter-screen; 300,000 tested, 12% active; AID 2314; cell reporter, cycloheximide protein synthesis inhibition counterscreen; max response, %; in the data active = max response mostly above about 13%, no sharp cut-off; inactive = mostly below about 14%; also: read at 38.3 µM for the half of the compounds with a filed dose; 0% is about no effect
# Shiga toxin inh: blocks Shiga toxin action in Vero cells. 290,000 tested, 9.2% active. AID 2315. inhibition, % at 38.7 µM. Vero cells, Shiga toxin protein synthesis inhibition reporter; in the data active = inhibition mostly above about 28%, no sharp cut-off; inactive = mostly below about 43%; also: 0% is about no effect
# LmPK inhibitor: blocks Leishmania mexicana pyruvate kinase activity; Q27686; purified LmPK, Kinase-Glo ATP luminescence, 1 h; Potency, µM (top dose mostly 57.5 µM), for inactives: top-dose activity change, negative = inhibition, usual class: inhibitors; 290,000 tested, 0.37% active; AID 1721; also: potency is read from the fitted curve at half-maximal effect; % is scaled to controls: 0 for no effect and ±100 for the full control effect
# Target sequence (Q27686 whole entry, looked up): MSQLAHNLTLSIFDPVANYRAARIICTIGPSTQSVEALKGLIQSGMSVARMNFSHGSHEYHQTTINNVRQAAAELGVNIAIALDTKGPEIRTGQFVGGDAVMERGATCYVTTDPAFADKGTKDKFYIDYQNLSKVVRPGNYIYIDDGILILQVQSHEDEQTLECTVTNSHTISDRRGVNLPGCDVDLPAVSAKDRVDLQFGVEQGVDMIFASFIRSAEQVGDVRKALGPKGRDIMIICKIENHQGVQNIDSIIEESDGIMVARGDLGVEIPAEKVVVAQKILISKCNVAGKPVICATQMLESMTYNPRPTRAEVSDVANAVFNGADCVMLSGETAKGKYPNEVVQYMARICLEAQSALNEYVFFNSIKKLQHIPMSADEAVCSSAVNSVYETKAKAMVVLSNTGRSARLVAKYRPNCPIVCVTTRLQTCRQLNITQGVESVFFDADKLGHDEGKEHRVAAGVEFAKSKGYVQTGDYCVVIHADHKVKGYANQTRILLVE
#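 Screened at intermediate enzyme activity to detect both inhibitors and activators: LmPK at 0.1 nM, with a 0.5 nM enzyme column as activation reference. PEP 0.5 mM, ADP 0.1 mM; ATP detected by luminescence after 1 h.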
# Pf growth 96h: P. falciparum growth inhibition at 96 hour, primary screen for plastid delayed-death inhibitors | AID 504834 | 320,000 tested, 6.9% active | Potency, µM (series often up to 28.7 µM), without a hit: at the top dose activity change, negative = inhibition, actives largely listed as inhibitors | P. falciparum luciferase reporter growth, 96 h; also: potency is read from the fitted curve at half-maximal effect; % is scaled to controls: 0 for no effect and ±100 for the full control effect
#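 Readout is luminescence from an integrated firefly luciferase in P. falciparum. Red cells, 2% hematocrit and 0.05% parasitemia final, were cultured with compound through two parasite generations (96 hours) at 37 C, 5% CO2.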
# * marks the source's active call; other numbers are inactive results; i = inactive; ? = inconclusive; · = no result given; [ ] = remark or other dose. Unless noted, calls follow the shape of the dose curve; as a rule, active = well fitted inhibition curve with a large enough effect; inconclusive = small, poorly fitted or top-dose-only effect, or another doubt; inactive = no such curve, though single readings can be large or run the other way.
SMILES,Pf growth 48h,CHX counter,Shiga toxin inh,LmPK inhibitor,Pf growth 96h
c1ccc(Oc2cc(-n3cncn3)ncn2)cc1,38.9%,14.6,38.9*,-14.7%,-2.1%
O=c1nc(N2CCCCC2)nc(Nc2ccccc2)[nH]1,·,-0.6,-5.9,12.7%,17.4%
CC(=O)c1ccc(C(C)(C)c2ccc(C(C)=O)s2)s1,?,0.7,10.2,-3.8%,11.7µM*
O=C(Cn1cc([N+](=O)[O-])cn1)Nc1ccn(Cc2c(F)c(F)c(F)c(F)c2F)n1,·,6.4,21.3,0.4%,-16.1%
COc1ccc(CC(=O)NCC(c2ccc(OC)cc2)N(C)C)cc1 (configuration not stated),?,4.6,-3.5,-4.6%,-29.2%
O=C(O)c1ccc(N/N=C/c2ccc(-c3ccccc3)cc2)cc1,285.5%,26.5*,100.5,2.7%[11.5 µM],397.7%
CC(=O)N1CC[C@H]2CC(=O)CC[C@@]21C,·,3.4,i,·,·
CC(C)(C)c1cc(C(F)(F)F)n2ncc(-c3ccccc3)c2n1,36.4%[5.75 µM],9.3,9.3,0.5%,?
CC(C)Cn1c(C23CC4CC(CC(C4)C2)C3)n[nH]c1=S,?,0.7,-0.9,25.1µM*,8.1%
O=c1c2cc(F)ccc2[nH]c(=S)n1Cc1ccc(F)cc1,-7.3%,1.7,-13.3,1.9%,-27.9%
O=C(Nc1ccccc1F)c1ccc(-c2cccc([N+](=O)[O-])c2)o1,56.1%,22.1*,63.4*,-5.5%,?
COCC(=O)N(c1ccccc1)C(C)C(=O)OC (configuration not stated),20.0%,19.9,36.8,3.5%,?
O=C(CN1C(=O)/C(=C/c2ccc(F)cc2)SC1=S)NC1CCS(=O)(=O)C1 (configuration not stated),50.8%,9.2,-4.4,4.4%,20.9%
O=C(CC(c1ccccc1O)N1CCCCC1)N1CCCCC1 (configuration not stated),61.9%,40.9*,34.6*,-12.1%,0.0%
COc1ccc(S(=O)(=O)N(n2c(C)nnc2-n2nc(C)cc2C)S(=O)(=O)c2ccc(OC)cc2)cc1,8.8%,21.2*,20.3,-4.8%,-7.7%
CCN(CC)C(=O)c1ccc(-c2cccs2)s1,?,55.7*,93.5*,-1.9%,27.3%
N/C(Cc1nc2ccccc2s1)=N\O,?,30.6*,108.2*,-2.3%,?
Nc1nnc(CC(=O)N/N=C\c2cc([N+](=O)[O-])ccc2O)s1,12.2%,-9.5,-13.6,-4.0%,10.4µM*
Cc1cccc(C)c1-n1c(C)cc(/C=N/NC(=O)c2ccncc2)c1C,?,1.9,-10.7,5.2%,?
O=C(NC1CCCCCC1)C1CCN(C(=O)c2cccc(Cl)c2)CC1,4.5%,-1.8,3.2,0.5%,16.7%
O=C(c1cc2cc(Cl)ccc2[nH]1)N1CCC2(CC1)OCCO2,-26.1%,28.2*,30.3*,10.7%,?
CCNCc1ccc(OCc2ccccc2F)c(OC)c1,35.3%,2.6,31.1,1.0%,?
Cc1cc(OC(C)C(=O)NCC2CCC(C(=O)O)CC2)c2c(C)c(Cc3ccccc3)c(=O)oc2c1 (configuration not stated),?,-1.1,6.4,-6.5%,10.4µM*
CC(=O)Nc1ccc(NC(=O)c2cccc(-c3cc4ccccc4oc3=O)c2)cc1,52.8%,31.2*,48.8,-3.4%,87.2%
Cc1ccc(S(=O)(=O)N2CCN(C(=O)COC(=O)CSc3ccccc3)CC2)c(C)c1,-28.3%,·,·,·,9.1%
SMILES,Pf growth 48h,CHX counter,Shiga toxin inh,LmPK inhibitor,Pf growth 96h
FC(F)(F)c1cccnc1Oc1ccc(C2=NCCS2)cc1,?,29.9*,58.6*,-2.9%,2.62µM*
CN1CCN(C(=O)/C(=C/c2ccccc2)c2ccccc2)CC1,-1.4%,1.9,-20.4,1.4%,·
CN(C)C(=O)COC(=O)c1ccccc1OCC(=O)Nc1ccc(SC(F)F)cc1,8.8%,-0.9,2.3,7.4%,6.7%
O=C(Nc1ccc(Cl)c([N+](=O)[O-])c1)ONC1=NCCCCC1,-10.8%,13.0,-1.6,-1.5%,?
CSc1ccc(/C=C/c2ccc3cccc(O)c3n2)cc1,-18.9%,44.1*,115.3*,?,-25.9%
O=C(Nc1ccc2c(c1)nc1n2CCOC1)C1CCCCC1,90.5%,28.9*,80.9*,-5.5%,198.7%
Cc1ccc(OCC(=O)N/N=C/c2ccc3c(c2)OCO3)cc1C,0.2%,19.3,15.2,3.0%,18.0%
COc1ccccc1NCc1cc(=O)oc2c(C)c(O)ccc12,1.65µM*,-5.7,28.4,1.0%,1.85µM*
O=C(Nc1nnc(-c2ccco2)s1)C1CC1,45.5%,22.8*,31.0*,-4.2%,-4.5%
O=C(C1CC1)N1N=C(c2ccc(F)cc2)CC1(O)C(F)(F)F (configuration not stated),13.5%,0.1,·,11.7%,11.7µM*
O=C(Nc1cccc(C(=O)O)c1)/C(=C\c1ccc(F)cc1)NC(=O)c1ccco1,161.2%,-3.8,-2.4,-4.0%,?
CN(Cc1nc(-c2ccccn2)no1)S(=O)(=O)c1ccccc1,28.4%,24.1*,60.9*,2.0%,-9.6%
Cc1ccc(C)c(-n2cc[nH]c2=S)c1,5.7%,-0.9,20.3,?,-14.9%
O=C(NCCOc1ccc(Cl)cc1)c1ccc2c(c1)OCCO2,250.6%,·,·,·,172.0%
COc1ccc(C(=O)NNC(=O)c2ccc(C(C)(C)C)cc2)cc1,-6.5%,-6.9,-3.2,-3.0%,-11.5%
Cc1sc2nc3c(C(=O)N4CCCC4)cc(C(=O)c4ccccc4O)cn3c(=O)c2c1C,13.1µM*,-0.4,16.8,-4.7%,?
CCCOC(=O)c1ccc(NC(=O)Oc2ccccc2)cc1,56.1%,15.8,29.4,0.8%,3.3%
Nc1nnnn1CC(=O)N/N=C/c1cc([N+](=O)[O-])ccc1O,?,-1.3,-6.7,1.5%,-10.1%
COC(=O)c1ccc(C23CC4(C2)[C@H](CN(Cc2cccnc2)[C@@H]4c2ccccc2)C3c2ccccc2)cc1 (some centres not stated),7.38µM*,-2.8,-5.8,0.4%,8.28µM*
